Data from the supplement of paper PMC10338343.
± gives the standard deviation.

Experiments:
[1] = tested on: MILI (PIWIL2) piRISC loaded with L1MC piRNA (26 nt); test: pre-steady-state target cleavage rate (min^-1); guide: L1MC piRNA 5'p-UAACUAAAUACUAUGCAAGCUGUAGG; higher = faster piRNA-guided slicing of the target;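 also: 1 nM active piRISC with 0.1 nM target library at 33 °C single turnover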
Procedure, shortened: (§1)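 Cleave-'n-Seq measured uncleaved targets by sequencing after a transcribed, DNA-blocked target RNA library […] was mixed with 1 nM active affinity-purified piRISC holding one synthetic guide, with or without 500 nM GTSF1 partner protein, at 33 °C in HEPES–potassium acetate buffer for 0–8 or 0–960 min. Counts were normalised to depth and to weakly complementary targets, three trials were pooled, and k3 was capped at 0.0001 min^-1. A burst-and-steady-state fit gave the pre-steady-state cleavage rate.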

[2] = tested on: EfPiwi piRISC loaded with L1MC piRNA (26 nt); test: pre-steady-state target cleavage rate (min^-1); auxiliary factor: 500 nM Ephydatia muelleri Gtsf1; guide: L1MC piRNA 5'p-UAACUAAAUACUAUGCAAGCUGUAGG; MIWI and MILI are mouse PIWI proteins and EfPiwi is from a freshwater sponge; tags in brackets are library labels; higher = faster piRNA-guided slicing of the target
Procedure, shortened: as §1

[3] = auxiliary factor: 500 nM mouse GTSF1

| Sequence | pre-steady-state target cleavage rate [1, 3] | pre-steady-state target cleavage rate [2] | pre-steady-state target cleavage rate ([1]; auxiliary factor: none (no GTSF1)) |
| --- | --- | --- | --- |
| UCCUCCUACAGCUUGCAAAGAAUUUAGUUA | 0.0165 ± 0.0051 | 0.0033 ± 0.0027 |  |
| UCCUGCUACAGCUUGGAUAGUAAUUAGUUA | 0.204 ± 0.021 | 0.00773 ± 0.0024 |  |
| UCCUGGAUCAGCUUGCUUAGUAUUUAGAAA | 0.0821 ± 0.019 | 0.00269 ± 0.0022 |  |
| UCCUGGAUGAGCUUGCAUAGUAAUUAGUAA | 0.219 ± 0.042 | 0.00197 ± 0.0019 |  |
| UCCUGGAACAGCUUGCAUAGUAUUGAGUUA | 0.172 ± 0.029 | 0.00624 ± 0.0022 |  |
| UCCUCCUACAGCUUGCAUAGUAUUUGUUA | 0.203 ± 0.04 | 0.00561 ± 0.0026 |  |
| UCCUCCUAGAGCUUGCAUAGUAUUUACUUA | 0.146 ± 0.03 | 0.00356 ± 0.0033 |  |
| UCCUGGAACUCGUUGCAUAGUAUUUAGAAA | 0.136 ± 0.021 | 0.00502 ± 0.004 |  |
| UCCUGGUUGAGCUUGCAUAGUAUUUUCAAA | 0.0103 ± 0.006 | 0.00218 ± 0.0021 |  |
| UCCUCCUACAGCUUGCAUAAGUAUUUAGUUA | 0.0109 ± 0.0055 | 0.00345 ± 0.0019 |  |
| UCCUGGAUGAGCUUGCAUAGUAGUUAGUUA | 0.158 ± 0.026 | 0.00781 ± 0.0027 |  |
| UCCUGGAUGAGCUUGCAUAGUAUUUAUUUA | 0.0843 ± 0.024 | 0.00435 ± 0.0029 |  |
| UCCUCCUUCAGCUUGCAUAGAAUUUAGUUA | 0.0772 ± 0.016 | 0.00469 ± 0.0021 |  |
| UCCUGGAACAGCAUCCAUAGUAUUUAGUUA | 0.195 ± 0.045 | 0.0025 ± 0.0021 |  |
| UCCUGGAACAGCUUGCAUAGGUAUUUAGUUA |  | 0.00262 ± 0.0026 | 0.00517 ± 0.0026 |
| UCCUCCUACAGCUUGCAUAGUAAUUUCAAA | 0.182 ± 0.038 | 0.00321 ± 0.0026 |  |
| UCCUGGAUGUGCUUGCAUAGUAUUUAGAUUA | 0.0647 ± 0.016 | 0.00327 ± 0.0022 |  |
| UCCUGGAUGAGCUUGCCAUAGUAUUUAGUUA | 0.0808 ± 0.016 | 0.0035 ± 0.0026 |  |
| UCCUCCUACAGCUUGCAUAGUUUUUAGUAA | 0.0743 ± 0.015 | 0.005 ± 0.0022 |  |
| UCCUGGAACAGCUAGCAUAGUAUUUAGAUA | 0.118 ± 0.02 | 0.0041 ± 0.0023 |  |

| Sequence | pre-steady-state target cleavage rate [1, 3] | pre-steady-state target cleavage rate [2] | pre-steady-state target cleavage rate ([1]; auxiliary factor: none (no GTSF1)) |
| --- | --- | --- | --- |
| UCCUGGAUGUGCUUGCAUAGUAUUCAGUUA | 0.0572 ± 0.015 | 0.00279 ± 0.0024 |  |
| UCCUCCUACAGCUUGCAAUCUAUUUAGUUA | 0.0266 ± 0.0058 | 0.00376 ± 0.0036 |  |
| UCCUGGAACAGCUAGCAUAGUAUUUUGUUA | 0.154 ± 0.029 | 0.00465 ± 0.003 |  |
| UCCUCCUACAGCUUGCAUAGUAUUUACAAA | 0.197 ± 0.04 | 0.00422 ± 0.003 |  |
| UCCUGGUACAGCAUGCAUAGUAUUUAGAAA | 0.0581 ± 0.015 | 0.00215 ± 0.002 |  |
| UCCUGGAUCAGCUUGGAUAGUAUUUAGAAA | 0.0109 ± 0.0051 | 0.00249 ± 0.0024 |  |
| UCCUCCUACACGAUGCAUAGUAUUUAGAAA | 0.102 ± 0.021 | 0.00369 ± 0.0021 |  |
| UCCUGCUACAGCUUGCAUAGUAAUUACAAA | 0.0901 ± 0.029 | 0.00259 ± 0.0018 |  |
| UCCUCCUACAGCUUGCAUAGUAUAUACUUA | 0.0976 ± 0.028 | 0.00304 ± 0.0025 |  |
| UCCUGGUACAGCUUGCAUUGUAAUUAGUUA | 0.0918 ± 0.016 | 0.00313 ± 0.0023 |  |
| UCCUGGUACAGCUUGCAUAGUAUUAAGUAA | 0.128 ± 0.035 | 0.0031 ± 0.0028 |  |
| UCCUCCUACACCUUGCAUAGUAUUUAGAAA | 0.226 ± 0.05 | 0.00377 ± 0.0021 |  |
| UCCUGGAACAGCUUGGAUAGUAUUUAGAAA | 0.0385 ± 0.012 | 0.00373 ± 0.0019 |  |
| UCCUGCUACAGCUUGCAUAGAAUUUAGAAA | 0.0373 ± 0.015 | 0.00251 ± 0.0016 |  |
| UCCUGCUACAGCUUGCUUAGAAUUUAGUUA | 0.0543 ± 0.011 | 0.00357 ± 0.0018 |  |
| UCCUGGAUCAGCUUGCAUAGUAUUUUCAUA | 0.0451 ± 0.011 | 0.00263 ± 0.0022 |  |
| UCCUGCUACAGCUAGCAUAGUAUUUAGAUA | 0.151 ± 0.028 | 0.00409 ± 0.0015 |  |
| UCCUGGAACAGCUUGCAUAGUAUUCUAGUUA | 0.145 ± 0.032 | 0.00277 ± 0.0018 |  |
| UCCUGCAUCAGCUUGCAUAGUAUUUACAAA | 0.126 ± 0.025 | 0.00323 ± 0.0016 |  |
| UCCUGCUACAGCUUGCGAUAGUAUUUAGUUA | 0.0073 ± 0.0045 | 0.00987 ± 0.0026 |  |

| Sequence | pre-steady-state target cleavage rate [1, 3] | pre-steady-state target cleavage rate [2] | pre-steady-state target cleavage rate ([1]; auxiliary factor: none (no GTSF1)) |
| --- | --- | --- | --- |
| UCCUGCUACAGCAUGCAUAGAAUUUAGUUA | 0.0922 ± 0.021 | 0.00243 ± 0.002 |  |
| UCCUCGUACAGCUUCCAUAGUAUUUAGUUA | 0.0687 ± 0.018 | 0.00339 ± 0.0014 |  |
| UCCUGGAACAGGAUGCAUAGUAUUUACAAA | 0.0486 ± 0.017 | 0.00226 ± 0.0018 |  |
| UCCUGGAUGUGCUUGCAUAGUAUGUAGUUA | 0.134 ± 0.026 | 0.00399 ± 0.0022 |  |
| UCCUCCUACAGCUUGCUUAGUAUUUAGAAA | 0.091 ± 0.018 | 0.00569 ± 0.0027 |  |
| UCCUGGUACAGCUUGCAUAGAAUUAAGUUA | 0.0989 ± 0.03 | 0.00454 ± 0.0027 |  |
| UCCUCCUUGAGCUUGCAUAGUAUUUAGAAA | 0.145 ± 0.025 | 0.00549 ± 0.0018 |  |
| UCCUGCAACAGCUUCCAUAGUAUUUAGUUA | 0.112 ± 0.03 | 0.00273 ± 0.0014 |  |
| UCCUGGAACAGCUUGCAUAGUAUUUAUGUUA | 0.127 ± 0.018 | 0.0035 ± 0.002 |  |
| UCCUCCUACAGCUUGCAUUGUAUUUAGAAA | 0.0778 ± 0.019 | 0.00363 ± 0.0015 |  |
| UCCUCCUACUCGUUGCAUAGUAUUUAGAAA | 0.076 ± 0.019 | 0.004 ± 0.0035 |  |
| UCCUGGAUGAGCUUGCAUUGUAUUUAGAAA | 0.0178 ± 0.0069 | 0.00384 ± 0.0021 |  |
| UCCUGGAACAGCUUGCAUAGUAAAUAGAAA | 0.0493 ± 0.016 | 0.00337 ± 0.0028 |  |
| UCCUCCUACAGCUUGCAUAGUUAUUAGUAA | 0.031 ± 0.011 | 0.00524 ± 0.0028 |  |
| UCCUGGAACAGCUUGCAUAGUUUUUAGUAA | 0.0664 ± 0.015 | 0.00724 ± 0.0029 |  |
| UCCUGGAUCAGCUUCCAUAGUAUUUAGUUA | 0.0318 ± 0.0085 | 0.00321 ± 0.0017 |  |
| UCCUGGAACAGCUUGCAUAAGUAUUUAGUUA | 0.00757 ± 0.004 | 0.00284 ± 0.0024 |  |
| UCCUGGAACAGCUUGCAUAGUUAUUAGUAA | 0.0204 ± 0.0084 | 0.00454 ± 0.0037 |  |
| UCCUGCUACAGCUUGCAUAGUAUAUAGUAA | 0.0474 ± 0.018 | 0.00354 ± 0.0018 |  |
| UCCUCCAUGAGCUUGCAUAGUAUUUACAAA | 0.0266 ± 0.0095 | 0.00312 ± 0.0024 |  |
